# Reference: the supplement of paper PMC7366291
# Structures can show the parent of a compound that is named as a salt. ± gives the standard deviation or the standard deviation of the averaged measurements.
# How the values were obtained:
# Settings in all cases: 25 µM; exposure: 24-48 hpf
# [1] = system: Danio rerio Tg(wt1b:EGFP) embryo, pronephros; experiment: glomerular separation, fold change vs DMSO control; higher = glomeruli further apart (abnormal)
# How it was run: (§1)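 Using a Fiji macro, distances and angles were calculated from 16 reference points set by hand on maximum projections of pronephroi imaged dorsally (470 nm, 10 z-slices) in agarose-filled 96-well plates. The dechorionated Tg(wt1b:EGFP) zebrafish embryos had received 25 μM compound in 0.5% DMSO in HEPES-buffered E3 with 0.003% PTU from 24 to 48 hpf at 28.5°C. Values more than 2 SD from a feature's mean were excluded. Each feature appears as a fold change over the mean of DMSO-treated embryos from the same day.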
# [2] = system: Danio rerio Tg(wt1b:EGFP) embryo, pronephros; experiment: glomerular width (mean of left and right), fold change vs DMSO control; higher = wider glomerulus
# How it was run: as §1
# [3] = system: Danio rerio Tg(wt1b:EGFP) embryo, pronephros; experiment: fraction of imaged embryos annotated as normal kidney; higher = less nephrotoxic; extreme values may be limits of the assay
# How it was run: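 Embryos of the Tg(wt1b:EGFP) zebrafish line were dechorionated and held in 12-well plates with 25 μM compound in 0.5% DMSO and 5 mM HEPES-buffered E3 containing 0.003% PTU, from 24 to 48 hpf at 28.5°C. Larvae were then anaesthetised with tricaine, set dorsal side up in agarose-filled 96-well plates, and their pronephroi imaged by widefield fluorescence at 470 nm over 10 z-slices. Each value is the fraction of embryos per treatment placed in the normal-kidney category after manual annotation of maximum projections.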
# [4] = system: Danio rerio Tg(wt1b:EGFP) embryo, pronephros; experiment: pronephric angle neck segment to proximal convoluted tubule (mean of left and right), fold change vs DMSO control; higher = larger pronephric angle
# How it was run: as §1
Compound,glomerular separation [1],glomerular width [2],fraction of imaged embryos annotated as normal kidney [3],pronephric angle neck segment [4]
NC[C@H]1O[C@H](O[C@H]2[C@H](O)[C@@H](O[C@H]3O[C@H](CO)[C@@H](O)[C@H](N)[C@H]3O)[C@H](N)C[C@@H]2N)[C@H](N)C[C@@H]1O [Tobramycin],1.49 ± 0.73,0.94 ± 0.056,0.583,1.01 ± 0.011
CC12CC3CC(C)(C1)CC(N)(C3)C2 [Memantine Hydrochloride],1 ± 0.34,1.05 ± 0.079,0.917,0.9526 ± 0.0081
CCOC(=O)N1CCC(=C2c3ccc(Cl)cc3CCc3cccnc32)CC1 [Loratadine],1.4 ± 0.98,0.989 ± 0.055,–,1.1 ± 0.021
O=C(N[C@H](CO)[C@H](O)c1ccc([N+](=O)[O-])cc1)C(Cl)Cl [Chloramphenicol],1.33 ± 0.57,0.954 ± 0.035,1,0.935 ± 0.052
O=C(c1ccc(F)cc1)C1CCN(CCn2c(=O)[nH]c3ccccc3c2=O)CC1 [Ketanserin tartrate hydrate],0.846 ± 0.25,0.939 ± 0.021,0.833,1.03 ± 0.046
O=C(O)CCc1nc(-c2ccccc2)c(-c2ccccc2)o1 [Oxaprozin],4.33 ± 1.5,0.672 ± 0.032,0,1.87 ± 0.14
NNCCc1ccccc1 [Phenelzine sulfate],0.964 ± 0.27,1.04 ± 0.016,0.833,0.93 ± 0.067
NS(=O)(=O)Cc1noc2ccccc12 [Zonisamide],0.805 ± 0.15,1 ± 0.059,0.917,1.02 ± 0.017
CC(C)c1ccc2oc3nc(N)c(C(=O)O)cc3c(=O)c2c1 [Amlexanox],1.84 ± 0.69,1.04 ± 0.036,–,0.955 ± 0.017
CCC1NC(=O)c2cc(S(N)(=O)=O)c(Cl)cc2N1 (stereo not drawn) [Quinethazone],0.951 ± 0.37,1.05 ± 0.063,0.909,1.04 ± 0.027
